Drawing on ChEMBL document CHEMBL4513216, “Probing the Open Global Health Chemical Diversity Library for Multistage-Active Starting Points for Next-Generation Antimalarials” (ACS Infect Dis, 2020), this text covers INHIBITION for 108 molecules.

Screen size: about 69,000 compounds; about 8,600 (12%) showed an effect of 50% or more. The entries come from a sample that favours strong results as a whole.

The assay has as its system Plasmodium berghei. Briefly: Screen against P. berghei liver stage (PbLuc), transformed with Luciferase, at 10uM. In kind it is functional, HepG2. Particulars: tested at 10 uM.
On to `Cc1cc(C(=O)N2CCC3(CC2)CC(c2cccnc2)C(=O)N3)no1` (stereo not drawn), for which the INHIBITION was found to be -31.3%.
Consider `OC1(CNCCc2nc3c(s2)CCCC3)CCNC1` (stereo not drawn), for which the INHIBITION worked out at -41.6%.
In the case of `Cc1cc(NCc2cc3n(n2)CCCN(C(=O)C2CCC2)C3)ncn1` it was -2.46%; in that of `O=C1NCCN1C1CCN(CCOc2cccc3ccccc23)CC1`, 69.1%; in that of `CN1CCC(c2n[nH]c(=O)n2-c2cccc(Cl)c2)CC1`, 14.1%.
As for `CCc1n[nH]c(C2CN(CCCS(C)(=O)=O)CCO2)n1` (stereo not drawn), the INHIBITION is 9.14%.
In the case of `CCOc1ccccc1CNC(=O)NCC(c1cnn(C)c1)N(C)C` (stereo not drawn) it was 62.8%; in that of `CC(C)N(C)Cc1cn2c(n1)CN(C(=O)Cc1ccsc1)CC2`, -9.86%; in that of `O=C(Cn1cccn1)NCC1(c2ccccc2)CC1`, -8.3%.
Take `Cc1csc(CNC(=O)NCC2(c3ccc4c(c3)OCO4)CC2)n1`: the INHIBITION turned out to be 2.29%.
In the case of `CCc1nnc2n1CCN(C=C1NN=C(c3occc3C)O1)C2` it was 11.2%; in that of `CN(Cc1cccc(F)c1)C(=O)CN1CCCC1CCc1ccccc1` (stereo not drawn), 5.14%.
The figure for `COCCNC(=O)CCNC(=O)c1ccc(N2CCC(C)=N2)cc1` is 40.2%; for `Cc1cnc(C(=O)N2CCC3(CCN3Cc3ccc(F)cc3)C2)cn1` (stereo not drawn) it is 53.9%.
In the case of `CN(C)C(=O)NC1COC2(CCN(Cc3ccc(Cl)c(F)c3)CC2)C1` (stereo not drawn) it was 39.2%; in that of `Cc1cncc(C2CCCN(C(=O)c3c[nH]c(=O)[nH]c3=O)C2)n1` (stereo not drawn), 11%.
On to `CC(=O)c1cccc(OCCCC(=O)N(C)Cc2cccc(O)c2)c1`, for which the INHIBITION amounted to 23.5%.
In the case of `Cc1cc(CNC(=O)C(c2ccc(F)cc2)N(C)C)n[nH]1` (stereo not drawn) it was 37.3%.
With `COc1cccc(-c2n[nH]cc2C(=O)NC(C)CC(=O)O)c1` (stereo not drawn), the INHIBITION was determined as 42.3%.
The figure for `Cc1ccc(C(=O)N2CCCn3nc(CCC(=O)O)cc3C2)cc1Cl` is 52.5%; for `CN(Cc1c(F)cccc1Cl)C(=O)Cn1cnc(C#N)n1` it is 28.7%.
In the case of `CN1CCOC(C(=O)Nc2nc(-c3ccccc3F)n[nH]2)C1` (stereo not drawn) it was -35.9%.
For the molecule `CCN(Cc1cccs1)S(=O)(=O)N(C)C(C)C`, the INHIBITION turned out to be 44.3%.
In the case of `CN(CCC(=O)N1CCCC(Cc2cccnc2)C1)Cc1cccnc1` (stereo not drawn) it was 38.2%; in that of `CC(=O)NCc1ccc(C(=O)N2CCCC2c2cnn(C)c2)o1` (stereo not drawn), -1.88%.
The figure for `COCC(=O)N1CCN(C(=O)C2(c3ccc(C)c(OC)c3)CC2)CC1` is 50.9%.
Regarding `COCc1noc(-c2cc(Cl)c3c(c2)OCCCO3)n1`, the INHIBITION is 19.8%.
The figure for `Cn1ccnc1CN1CCCC(CCCc2ccccn2)(C(N)=O)C1` (stereo not drawn) is 10.9%; for `COc1cccc(CN(C)C(=O)CN2CC(n3nc(C)cc3C)C2)c1` it is 53.7%.
In the case of `CCC(=O)NCCNC(=O)c1nn(C)c(C)c1Cl` it was -23%; in that of `Cc1cccc(COc2ccc(C(C)NS(N)(=O)=O)cc2)c1` (stereo not drawn), 9.16%.
In the case of `CCN1C(=O)C(c2ccccc2)CC12CCN(Cc1cccnc1)CC2` (stereo not drawn) it was -4.82%; in that of `Cc1c[nH]nc1C1CCN(C(=O)CC2CCCC2)C1` (stereo not drawn), -136%; in that of `CN(Cc1cccc(O)c1)CC1CCCN(CCc2ccc(Cl)cc2)C1` (stereo not drawn), 73.5%.
In the case of `Cc1cc(S(=O)(=O)N2CCCN3CCCC3C2)ccc1F` (stereo not drawn), the INHIBITION is 88.1%.
The figure for `COCCN(Cc1ccc(F)cc1Cl)C(=O)c1ccccn1` is 52.4%.
In the case of `CC(C)c1noc(CN2CCN(CCO)CC2)n1` it was -10.875%.
In the case of `Cc1cccc(CN2C(=O)CO[C@@H]3CN(C4CCOCC4)C[C@H]32)c1` it was -18.2%; in that of `Cc1nn(C)c2nc(N(CCN(C)C)CC3CCCO3)sc12` (stereo not drawn), 35.3%; in that of `O=C1NC2(CCN(C(=O)c3ccc(Cl)cc3)CC2)CC1c1ccccc1` (stereo not drawn), 14%.
Turning to `CNC(=O)c1cc(-c2ccccc2)nc2ncnn12`, the INHIBITION came to 49%.
In the case of `Brc1ccc(-c2nnc(CN(Cc3cccs3)CC3CCCO3)o2)s1` (stereo not drawn) it was 90.2%; in that of `CCn1cnnc1CNC(=O)N1CCC(C(=O)NC)CC1`, 61.3%; in that of `O=C(O)c1cccnc1CN1CCCCC1CCc1ccccn1` (stereo not drawn), 37.6%.
In the case of `Cn1cc(C[C@H]2[C@H](O)CCN2C(=O)c2ccsc2)cn1` it was 60.2%; in that of `CC(C)CNC(=O)Cc1cnc(-n2cccc2)s1`, 28.3%; in that of `CCCn1nccc1-c1nccnc1CC1CCN(C(C)=O)C1` (stereo not drawn), 7.19%.
In the case of `CN(C)CC1CN(c2ncnc3ccsc23)CCO1` (stereo not drawn) it was 30.8%; in that of `Cc1nc(CN2CCC3(CCCO3)CC2)c2ccccn12`, 53.6%; in that of `CC1CCN(c2nc3cn(-c4ccc(F)cc4)c(=O)c-3c[nH]2)CC1`, 24.2%.
With `Cc1cccnc1Nc1nccc(C2CN(CC(N)=O)C2)n1`, the INHIBITION came to -4.51%.
Consider `CCCc1nnc2sc(C3CCS(=O)(=O)CC3)nn12`, for which the INHIBITION was 33%.
The figure for `COc1cccc(OC)c1CNC(Cc1ccsc1)c1ccc(C)cn1` (stereo not drawn) is 84.2%; for `CCCC(=O)NCCc1nc2cc(-c3ccc(OC)cc3)ncn2n1` it is -3%.
Take `O=C(c1ncccn1)N1C[C@H]2CCC[C@@]2(COCC2CCOCC2)C1`: the INHIBITION is reported as 0%.
The figure for `COc1ccc(CN2CC3(CCNCC3)CCC2=O)c(F)c1F` is 22.9%; for `O=C(c1cnc(Nc2ccccc2)nc1)N1CCS(=O)(=O)CC1` it is 27.4%; for `CCNC(=O)c1cc2n(n1)CCCO2` it is 9.41%.
The figure for `O=C(Nc1nc2c(s1)CN(S(=O)(=O)C1CC1)CC2)c1cccc(Cl)c1` is 26%; for `O=C(O)Cn1ccc(=O)c2cc(F)ccc21` it is 25.3%.
Regarding `CC(C)N(CC(=O)Nc1ccc(Br)cc1Cl)Cc1cccnc1`, the INHIBITION is on record as 73.2%.
In the case of `Cn1nc(CN2CCOCC2)c2c1CN(Cc1ccsc1)C2` it was 8.03%; in that of `CCCc1nc(C(C)(C)NC(=O)C2CC(=O)N(C3CCCC3)C2)no1` (stereo not drawn), -15.5%; in that of `COCCN1CCN(c2ccc(C)nn2)Cc2cccnc21`, -2.03%.
For `Cc1ccc2c(c1)C1(CCNCC1)CC2OCC1CC1` (stereo not drawn), the INHIBITION came out at -26.5%.
The figure for `Cc1nc(CN(C)c2cc(N3CCCC3CO)ncn2)cs1` (stereo not drawn) is 22.1%; for `OCC1CCCN1c1cc(NCCc2ccccn2)ncn1` (stereo not drawn) it is 64.1%.
As for `CNc1cc(N2CCCC2CNCc2cccs2)ncn1` (stereo not drawn), the INHIBITION worked out at 36.8%.
The figure for `CC(C)c1ccc(OCCNC(=O)N2CCS(=O)(=O)CC2)cc1` is -12.21%.
`CN1CCc2ncc(CNC(=O)c3cccn3C)n2CC1`: the INHIBITION is reported as 20.9%.
The figure for `CN(C)c1nc2c(c(N3CCCC4(CC3)CNC(=O)O4)n1)CCCC2` (stereo not drawn) is -26.8%; for `COc1ccc(N2CCNC(C(N)=O)C2)cc1` (stereo not drawn) it is 7.19%.
The figure for `NCCn1cc(C(=O)N2CCNC(=O)C2c2cccc(F)c2)nn1` (stereo not drawn) is -13.8%.
`O=C(NCC1CC1)c1ccc(NC(=O)c2ccco2)cc1`: the INHIBITION amounted to -64.3%.
The figure for `CCN(CCS(=O)(=O)c1ccc(Cl)cc1)Cc1ccc(OC)c(OC)c1` is 70.5%.
In the case of `Cc1cccc(NC2CCN(C(=O)Nc3ccncc3)CC2)n1` it was 16.8%.
The figure for `c1csc(-c2noc(C3CCCOC3)n2)c1` (stereo not drawn) is -31%; for `CN(C)C[C@@H]1CN(C(=O)c2cc(-c3ccccc3)n[nH]2)C[C@@H]1CO` it is 43.9%.
In the case of `CNc1ncc(CN(C)Cc2cc(O)c3cc(C)cc(C)c3n2)cn1`, the INHIBITION was determined as 35.5%.
In the case of `CSCCCN(CCN1CCOCC1)Cc1ccco1` it was 45.8%; in that of `Cc1ccc(NC(=O)CN2CCOCC2)c(F)c1`, 28%.
The figure for `Fc1cnc(N2CCOC3(CCN(Cc4ccsc4)CC3)C2)nc1` is 71.6%; for `Fc1ccc(CN2CCC(c3noc(-c4cnccn4)n3)CC2)cc1F` it is 18.3%; for `Cn1c(=O)[nH]c2cc(C(=O)OCCCn3ccccc3=O)ccc21` it is 60%.
The figure for `CCc1nc(C2CCCN(C(=O)C3=NN(C(C)C)C(=O)CC3)C2)no1` (stereo not drawn) is 28.7%; for `CN(C)C(=O)C1CCN(C2CCN(CC3CC3)CC2)CC1` it is 37.5%.
In the case of `CS(=O)(=O)NC(=O)c1ccn(-c2ccc(Cl)c(Cl)c2)n1`, the INHIBITION is recorded as -43.9%.
Take `c1cc(CN2CCOC(Cn3cccn3)C2)c2c(c1)OCCO2` (stereo not drawn): the INHIBITION amounted to 25.1%.
In the case of `CCN1CCCCC1C(=O)N1CCC(OC2CCCC2)CC1` (stereo not drawn) it was 10.2%; in that of `O=C(c1ccoc1)N1CCC2(CC1)C(=O)N(CC1CC1)c1ccccc12`, 29.7%.
In the case of `CC(C)N1CCCC(Cc2cncc(Br)c2)CC1` (stereo not drawn) it was 51.5%; in that of `Cc1nc(C)n(CC2CCCN2CC(=O)N(C)Cc2ccc(C)o2)n1` (stereo not drawn), 74.2%.
The figure for `c1cnc(-c2nc(CN3CCCC(N4CCCC4)C3)cs2)nc1` (stereo not drawn) is -16.817%; for `CN(C)[C@@H]1CN(C(=O)c2cc3cccc(F)c3[nH]2)C[C@H]1O` it is -0.275%; for `CC(C)N(C)C(=O)c1ccc(CNc2ccncc2Cl)cc1` it is 97.1%.
In the case of `O=C(CN1CCN(c2ccc3nncn3n2)CC1)NC1CCCCC1`, the INHIBITION stood at -4.16%.
In the case of `O=C(NC[C@H]1OC[C@@H]2CN(Cc3ccco3)CC[C@@H]21)c1cscn1` it was -72%.
With `CC(C)OCCCN(Cc1ccncc1)Cc1cc(F)ccc1F`, the INHIBITION is given as -16.5%.
For `COc1ccc(F)c(-c2cc(NCCO)nc(N)n2)c1`, the INHIBITION is on record as -76.6%.
The figure for `CC(CN1CCOC1=O)NC(=O)c1ccccc1Oc1ccccc1` (stereo not drawn) is 18.4%.
For `O=C1CC(c2ccncc2)C2(CCN(CC3CC3)CC2)N1` (stereo not drawn), the INHIBITION was determined as -4.32%.
In the case of `COc1ccc2c(c1)C(=O)NC1(CC2)CCN(Cc2ccc(F)cc2)C1` (stereo not drawn) it was 13.621%.
In the case of `Cn1cc(-c2cccc(CNC(=O)N3CCC[C@@H]3CO)c2)cn1` it was -21.6%; in that of `CCc1nc(CN2CCN(CC(O)c3ccccc3)CC2)no1` (stereo not drawn), 42%; in that of `Cc1ccc(N2CCN(c3ccccc3C)CC2C)nn1` (stereo not drawn), 59.9%.
In the case of `Cc1nc(C(C)C)sc1C(=O)N1CCC(N2CCSCC2)CC1` it was 1.86%; in that of `Cc1nc2c(c(NCC(O)C(F)(F)F)n1)CCNCC2` (stereo not drawn), 93.2%; in that of `O=C(c1cnccn1)N1CCC2(CCN(Cc3ccsc3)C2)CC1`, 23.3%.
